According to PubChem BioAssay AID1159580 (chemical genetic matrix, 2015):
“And” between values parts separate entries of the source, which are not always exact repeats. Equal entries are not always repeated. Screen size: about 5,500 compounds; about 2,000 (36%) were called active. Inconclusive results (about 18%) are left out. No stated cut-off is given here; in the data, active means normalized growth mostly below about 0.91 (no sharp cut-off); inconclusive means no clear call, values can overlap the other calls; inactive means mostly above about 0.92. The list shows a part of the results.

Test: chemical genetic growth profiling, strain panel (AID 1159580);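 further: tested at 20 µM; growth read once vehicle control cultures reached saturation at 30 °C; 1 = growth at the plate median or of vehicle wells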
Settings: S. cerevisiae deletion strains, growth OD

Measured: normalized growth

CC1=C(/C=C/C(C)=C/C=C/C(C)=C/C(=O)O)C(C)(C)CCC1
active: locus YDR137W, strain rgp1, stronger effect = lower value 0.824 | locus YDR392W, strain spt3, stronger effect = lower value 0.513
inactive: locus YAL013W, strain DEP1, stronger effect = lower value 0.993 and 1.03 | locus YAL021C, strain ccr4, stronger effect = lower value 1.01 | locus YAL026C, strain drs2, stronger effect = lower value 0.958 | locus YAL030W, strain snc1, stronger effect = lower value 0.996 | locus YAL040C, strain CLN3, stronger effect = lower value 1.03 | locus YBL061C, strain skt5, stronger effect = lower value 0.952 | locus YBR009C, strain hhf1, stronger effect = lower value 0.968 | locus YBR021W, strain FUR4, stronger effect = lower value 1.04 | locus YBR023C, strain chs3, stronger effect = lower value 0.959 | locus YBR171W, strain sec66, stronger effect = lower value 1 | locus YBR229C, strain ROT2, stronger effect = lower value 1.01 | locus YBR231C, strain swc5, stronger effect = lower value 0.996 | locus YBR279W, strain paf1, stronger effect = lower value 0.994 | locus YCL011C, strain gbp2, stronger effect = lower value 0.976 | locus YCL016C, strain dcc1, stronger effect = lower value 0.951 | locus YCL029C, strain bik1, stronger effect = lower value 1.02 | locus YCL061C, strain MRC1 (second series), stronger effect = lower value 1.01 | locus YCL061C, strain MRC1, stronger effect = lower value 0.969 | locus YCL069W, strain vba3, stronger effect = lower value 1 | locus YCR088W, strain abp1, stronger effect = lower value 0.993 | locus YDL005C, strain med2, stronger effect = lower value 0.998 | locus YDL035C, strain GPR1, stronger effect = lower value 0.998 | locus YDL040C, strain nat1, stronger effect = lower value 1 | locus YDL074C, strain BRE1, stronger effect = lower value 0.995 | locus YDL101C, strain DUN1, stronger effect = lower value 1.01 | locus YDL134C, strain PPH21, stronger effect = lower value 1.01 | locus YDL185W, strain tfp1, stronger effect = lower value 1.03 | locus YDL192W, strain arf1, stronger effect = lower value 1.03 | locus YDR001C, strain nth1, stronger effect = lower value 1 | locus YDR069C, strain doa4, stronger effect = lower value 0.979 | locus YDR101C, strain arx1, stronger effect = lower value 1.03 | locus YDR150W, strain NUM1, stronger effect = lower value 1.02 and 1.01 | locus YDR159W, strain sac3, stronger effect = lower value 0.928 | locus YDR162C, strain NBP2, stronger effect = lower value 1.01 | locus YDR195W, strain ref2 1.03 | locus YDR297W, strain sur2, stronger effect = lower value 0.991 | locus YDR318W, strain mcm21, stronger effect = lower value 1.01 | locus YDR334W, strain swr1, stronger effect = lower value 1.02 | locus YDR335W, strain msn5, stronger effect = lower value 0.962 | locus YDR363W, strain ESC2, stronger effect = lower value 0.994 | locus YDR388W, stronger effect = lower value 1.03 | locus YDR502C, strain sam2, stronger effect = lower value 1.03 | locus YEL003W, strain gim4, stronger effect = lower value 1.01 | locus YEL037C, strain rad23, stronger effect = lower value 1 | locus YEL061C, strain CIN8 (second series), stronger effect = lower value 1.01 | locus YEL061C, strain CIN8, stronger effect = lower value 1.01 | locus YER002W, strain NOP16, stronger effect = lower value 1.03 | locus YER015W, strain faa2, stronger effect = lower value 0.995 | locus YER016W, strain bim1, stronger effect = lower value 0.954 | locus YER110C, stronger effect = lower value 1.04 | locus YER111C, strain swi4, stronger effect = lower value 1 | locus YER155C, strain BEM2 (second series), stronger effect = lower value 0.953 | locus YER155C, strain BEM2, stronger effect = lower value 1.01 | locus YER167W, strain BCK2, stronger effect = lower value 1.01 | locus YFR010W, strain ubp6, stronger effect = lower value 0.99 | locus YGL078C, strain dbp3, stronger effect = lower value 1.03 | locus YGL086W, strain mad1, stronger effect = lower value 1.02 | locus YGL167C, strain pmr1, stronger effect = lower value 1.02 | locus YGL173C, strain kem1, stronger effect = lower value 0.97 | locus YGL227W, strain vid30, stronger effect = lower value 1.03 | locus YGL240W, strain doc1, stronger effect = lower value 0.992 | locus YGL248W, strain PDE1, stronger effect = lower value 1.01 | locus YGL253W, strain hxk2, stronger effect = lower value 0.99 | locus YGR078C, strain PAC10, stronger effect = lower value 0.996 | locus YGR135W, strain pre9, stronger effect = lower value 1.01 | locus YGR229C, strain SMI1, stronger effect = lower value 0.996 and 0.979 | locus YGR252W, strain gcn5, stronger effect = lower value 1.08 | locus YHR013C, strain ard1, stronger effect = lower value 0.942 | locus YHR027C, strain rpn1, stronger effect = lower value 0.975 | locus YHR030C, strain SLT2, stronger effect = lower value 1.01 and 0.982 | locus YHR079C, strain IRE1 (second series), stronger effect = lower value 1.01 | locus YHR079C, strain IRE1, stronger effect = lower value 1.01 | locus YHR094C, strain hxt1, stronger effect = lower value 1.03 | locus YHR129C, strain ARP1, stronger effect = lower value 1.01 | locus YHR142W, strain chs7, stronger effect = lower value 0.957 | locus YHR200W, strain rpn10, stronger effect = lower value 1.04 | locus YIL066C, strain RNR3, stronger effect = lower value 1 | locus YIL073C, strain SPO22, stronger effect = lower value 1.04 | locus YIL125W, strain kgd1, stronger effect = lower value 1.03 | locus YIR030C, strain dcg1, stronger effect = lower value 1.03 | locus YJL092W, strain hpr5, stronger effect = lower value 0.988 | locus YJL095W, strain BCK1 (second series), stronger effect = lower value 0.987 | locus YJL095W, strain BCK1, stronger effect = lower value 0.999 and 0.96 | locus YJL115W, strain asf1, stronger effect = lower value 1 | locus YJL129C, strain trk1, stronger effect = lower value 0.963 | locus YJL134W, strain LCB3, stronger effect = lower value 1.01 | locus YJL154C, strain vps35, stronger effect = lower value 1.02 | locus YJL164C, strain tpk1, stronger effect = lower value 0.971 | locus YJL166W, strain qcr8, stronger effect = lower value 0.987 | locus YJL168C, strain set2, stronger effect = lower value 1.04 | locus YJL187C, strain SWE1 (second series), stronger effect = lower value 1.01 | locus YJL187C, strain SWE1, stronger effect = lower value 0.989 | locus YJR043C, strain POL32, stronger effect = lower value 1.01 | locus YJR066W, strain TOR1, stronger effect = lower value 0.926
